Bioassay records as filed in PubChem.
Epigenetic derep = regulators of epigenetic silencing causing reporter derepression in mouse cells; 280,000 tested, 0.2% active; murine LDR cells, GFP reporter derepression, 30 h; AID 1865; Potency, µM (titrated, usually from 53.9 µM), for the others: at the highest dose GFP activation, actives largely listed as activators; active = well fitted activation curve with a large enough effect; inconclusive = small, poorly fitted or top-dose-only effect; also: potency is read from the fitted curve at half-maximal effect; % of control where 0% means no effect; nearly all actives have a fitted effect of over 60% in size
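In this reporter-derepression format, murine cells bearing a silenced integrated CMV-GFP locus incubate with test compound (30 h, 37 C), then are washed and imaged; fluorescent objects of 20–120 um count as induced cells.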
PINK1 expr mod = changes PINK1 expression; AID 624263; 410,000 tested, 0.2% active; Potency, µM (highest dose often 76.6 µM), for inactives: at the top dose activation (PINK1 increase), hits mostly activators; PINK1 immunofluorescence, high-content cytometry, 24 h; active = well fitted activation curve with a large enough effect; inconclusive = small, poorly fitted or top-dose-only effect; cell line not stated here; also: potency is read from the fitted curve at half-maximal effect; % of control where 0% means no effect; nearly all actives have a fitted effect of over 65% in size
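Compound titrations (5 concentrations, 24 h) on a stable cell line; DMSO and CCCP controls. Endpoint: fixed-cell PINK1 immunofluorescence with mitochondrial, cell and nuclear markers, scanned by microplate cytometer.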
ClpP mod = qHTS Assay for Activators of ClpP; ATP-dependent Clp protease proteolytic subunit (Bacillus subtilis (strain 168)), P80244; purified B. subtilis ClpP, FRET peptide cleavage, 20 min; Potency, µM (highest dose often 57.5 µM), for the others: top-dose activity change, negative = active; 340,000 tested, 1.9% active; AID 651965, 2013; active = well fitted falling curve with a large enough effect; inconclusive = small, poorly fitted or top-dose-only effect; inactive = no such curve, though single readings can be large or run the other way; also: potency is read from the fitted curve at half-maximal effect; the source files actives as falling curves though it sought activators and does not explain the sign; nearly all actives have a fitted effect of over 65% in size
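ClpP 10 microg/mL final, pH 8 Tris/KCl buffer with BSA, glycerol, Tween-20; compound pinned in; FRET-FV substrate; RT 20 min; Ex320/Em430; ΔFRET vs ADEP 5.8 microM, DMSO, no enzyme.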
MLL CXXC-DNA inh = inhibitors of human MLL CXXC domain-DNA interaction; Q03164; MLL-CXXC / FITC-HOXA9 DNA fluorescence polarization; Potency, µM (series often up to 115 µM), without a hit: top-dose activity change, negative = inhibition, most hits filed as inhibitors; 290,000 tested, 0.037% active; AID 2662; active = well fitted inhibition curve with a large enough effect in the polarisation, with a control signal flat, not every such curve was filed as active; inconclusive = small, poorly fitted or top-dose-only effect, or effect the other way, or a change in a side signal; inactive = no such curve, though single readings can be large or run the other way; the % refers to the polarisation; also: potency is read from the fitted curve at half-maximal effect
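Steps: dispense CXXC domain solution (7 uM) → pin compounds or unlabeled HOX-A9 DNA control → 5 min ambient → add FLSN-HOX-A9 solution (50 nM) → spin → 30 min ambient → fluorescence polarization. Tris pH 7.5/NaCl/DTT/BSA buffer.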
Menin-MLL TR inh = displaces Texas Red mutant MLL peptide from human menin; Potency, µM (doses to about 61.6 µM), for inactives: top-dose FP activity change, negative = inhibition, most hits filed as inhibitors; AID 1768; Menin + Texas Red MLL mutant peptide, fluorescence polarization; 270,000 tested, 0.23% active; active = well fitted inhibition curve with a large enough effect in the polarisation, with a control signal flat, not every such curve was filed as active; inconclusive = small, poorly fitted or top-dose-only effect, or effect the other way, or a change in a side signal; inactive = no such curve, though single readings can be large or run the other way; the % refers to the polarisation; also: potency is read from the fitted curve at half-maximal effect; % of control where 0% means no effect
Menin-MLL FL inh = menin-MLL binding inhibition, fluorescein peptide; Fluorescence polarization, fluorescein-MLL peptide displacement from menin; FP activity change, % at 61.4 µM; 290,000 tested, under 10 active; active = well fitted curve in the direction sought with a large enough effect in the polarisation, not every such curve was filed as active; inconclusive = small, poorly fitted or top-dose-only effect, or effect the other way, or a change in a side signal; inactive = no such curve, though single readings can be large or run the other way; the % refers to the polarisation; also: % of control where 0% means no effect
* = called active by the depositor; ? = inconclusive; . = no result given; ! = a repeat was not active; [ ] = dose if it differs, or a comment. A selection: hits, their analogues and other compounds. The true share with any hit is near 1.9%.

SMILES	Epigenetic derep	PINK1 expr mod	ClpP mod	MLL CXXC-DNA inh	Menin-MLL TR inh	Menin-MLL FL inh
CCOc1cc2[nH]c(=O)n(CCCCCC(=O)NCc3ccco3)c(=O)c2cc1OCC	4%	12%[38.3 µM]	22µM*	2%	9%	4
CC1CCN(c2oc(-c3ccc(COc4ccc(Cl)cc4)o3)nc2C#N)CC1	-2%	-1%	25µM*	.	.	.
O=c1c2ccccc2nc(/C=C/c2ccc(Cl)cc2)n1CCO	.	1%	32µM*	1%	-4%	-3
COc1cc(-c2nc3ccc4ccccc4c3c3c2CCC3)cc(OC)c1O	1%	-2%	-1%	-5%	7%	3
CC(=O)Nc1ccc2ccc3cccc4ccc1c2c34	3%	1%	14µM*	5%	8%	1
Cc1cccc(OCC(=O)Nc2ccc3oc(=O)ccc3c2)c1	.	4%	.	12%	0%	-1
Cc1nn(C(C)(C)C)c(OC(=O)c2ccc3c(c2)OCO3)c1S(=O)(=O)c1ccccc1	-1%	-2%	?	2%	?	0
CCCCN(Cc1cc2cc(OC)ccc2[nH]c1=O)C(=O)c1ccco1	-1%	0%	32µM*	-3%	-14%	2
CCN1/C(=C/c2ccc3ccccc3[n+]2CC)C=Cc2ccccc21	?	?	3%	?	?	?
CC1(C)C=C(c2ccc(C=O)s2)CC(C)(C)N1C=O	0%	0%	22µM*	11%	-10%	6
O=C(CC1SC(N2CCCC2)=NC1=O)Nc1ccc(C(=O)N2CCN(c3cccc(Cl)c3)CC2)cc1 (configuration not stated)	.	1%	32µM*	.	.	.
CCN1/C(=C/c2ccc3cc(C)ccc3[n+]2C)Sc2ccc3sccc3c21	10µM*	4%	-1%	217%	?	?
NS(=O)(=O)c1ccc(CCNC(=O)Cn2c(-c3cccs3)cc3ccccc32)cc1	-1%	-1%	35µM*	.	.	.
COc1ccccc1NS(=O)(=O)c1ccc2nc(CCl)[nH]c2c1	.	0%	.	2%	22%	8
CC(C)(C)C1C=C(Sc2ccccc2)C(=O)O1 (configuration not stated)	2%	16µM*	-1%	-2%	-5%	.
c1ccc(C(c2nnnn2C2CCCC2)N2CCCCCC2)nc1 (configuration not stated)	1%	2%[38.3 µM]	22µM*	-3%	-7%[11.7 µM]	-1
COC(=O)c1cc2oc3ccccc3c2n1CC(=O)Nc1ccccc1OC	0%	10%	-22%	5%	15%	6
COc1cccc(-c2nc3cc4c(cc3cc2CN(C(=O)c2cc(C)nn2C)C2CC2)CCC4)c1OC	.	3%	.	.	.	.
CC(C)c1nc(Cl)c(C#N)c2c1COC(C)(C)C2	0%	4%	-1%	3%	.	2
COc1cc(/C=C(\C#N)c2nc3ccc(C)cc3[nH]2)ccc1OCc1ccc(C)cc1	5.6µM*	8%	-2%	.	.	.
CCCc1[nH]c(=O)c(C#N)c2c1COC(C)(C)C2	1%	-1%[38.3 µM]	25µM*	9%	-1%	5
c1csc(-c2ncc3ccccn23)c1	-2%	5%	32µM*	3%	-9%	2
OC1(c2cccnc2)CCN(Cc2ccc3c(c2)CN(Cc2cc4ccccc4s2)CCO3)CC1	.	-1%	.	.	.	.
Cc1ccc(N2C(=O)c3ccccc3NC2C(C)Cc2ccc3c(c2)OCO3)cc1 (configuration not stated)	-1%	.	32µM*	9%	-9%	0
CC(O)(COc1ccccc1)c1ccc2c(c1)CN(Cc1ccc3nsnc3c1)CCO2 (configuration not stated)	.	0%	.	.	.	.
SMILES	Epigenetic derep	PINK1 expr mod	ClpP mod	MLL CXXC-DNA inh	Menin-MLL TR inh	Menin-MLL FL inh
O=C(N/N=C/c1cccc(F)c1)c1cc(-c2ccco2)nc2ccccc12	0%	6%	32µM*	-3%	?	4
O=C(c1cc2nc(-c3ccccc3)cc(C(F)(F)F)n2n1)N1CCCC1	.	1%	-3%	.	.	.
O=C(CN1C(=O)NC2(CCCC2)C1=O)NCCc1ccc(Cl)cc1Cl	.	1%	0%	.	.	.
COc1c(O)c(=O)n2c3ccccc3c3ccnc1c32	.	1%	0%	.	.	.
COc1cccc(-c2ncc3ccccn23)c1	-1%	3%	?	-3%	-1%	4
Cc1ccc(S(=O)(=O)N2CCC3(CC2)CC(=O)c2ccccc2O3)cc1	.	-4%	.	.	.	.
Cc1nnc(Cl)c2nn(-c3ccccc3F)c(C)c12	1%	1%	28µM*	41%	-15%	20
COc1ccc2c(c1)C1=NN(/C(C)=C/C(C)=O)C(c3ccc(F)cc3)C1CC2 (configuration not stated)	0%	2%	20µM*	1%	-1%	2
Cc1ccc(-c2cc(C#N)c(=O)n(Cc3c(Cl)cccc3Cl)c2)cc1	-1%	?	7.1µM*	10%	2%	0
CN(C)c1ccc(/C=C/c2c(Br)cnc3ccccc23)cc1	.	2%	1%	.	.	.
COc1ccc(OCc2ccc(-c3nc(C#N)c(NCc4ccccc4)o3)o2)cc1	1%	0%	11µM*	.	.	.
CN(Cc1ccc(Cl)cc1Cl)C(=O)CN1C(=O)NC2(CCCC2)C1=O	.	-1%	25µM*	.	.	.
COc1ccccc1N(C)c1cc2c(c3c1ccn3C)C1CCC2C1 (configuration not stated)	.	2%	32µM*	.	.	.
Cc1cc(C)cc(N2C(=O)N(c3ccccc3C)C3CS(=O)(=O)CC32)c1 (configuration not stated)	0%	.	1%	5%	11%	0
COc1cc2c(cc1OC)-c1nnc(-c3ccco3)n1C1(CCCC1)C2	0%	-1%	32µM*	17%	-13%	1
CC(=O)OCC1OC(c2ccccc2)C(OC(C)=O)C(OC(C)=O)C1OC(C)=O (configuration not stated)	-3%	5%[38.3 µM]	1%	-2%	-11%	4
CN1CCc2c(n(CC(O)CNCc3ccccc3)c3ccccc23)C1=O (configuration not stated)	9%	0%	-27%	10%	-29%	-6
NC(=O)C1CCN(c2nc(C3CC3)nc3c2nnn3Cc2ccccc2Cl)CC1	0%	11µM*	-12%	-10%	?	4
COC(=O)CCC(=O)Nc1ccc(Cl)c(Cl)c1	-1%	-1%[38.3 µM]	-3%	-6%	4%	3
NC(=O)N/N=C/c1ccc(-c2ccc([N+](=O)[O-])cc2)o1	-3%	1%	1%	-12%	.	6
COCC(=O)Nc1cc(OC)cc(OC)c1	-1%	2%	28µM*	-3%	0%	2
